From PubChem
Shiga toxin inh: Shiga toxin inhibition; Vero cells, Shiga toxin protein synthesis inhibition reporter; inhibition, % at 38.7 µM; 9.2% of 290,000 active; AID 2315; in the data active means inhibition mostly above about 28%, no sharp cut-off; inactive means mostly below about 43%; further: 0% is about no effect
TbPYK inhibitor: inhibitors of Trypanosoma brucei pyruvate kinase; TbPYK enzyme, Kinase-Glo Plus ATP luminescence, 45 min; Potency, µM (doses to about 76.8 µM), for the others: at the highest dose activity, negative = inhibition, usual class: inhibitors; 0.12% of 410,000 active; AID 624173; active means well fitted curve in the direction sought with a large enough effect; inconclusive means small, poorly fitted or top-dose-only effect, or another doubt; inactive means no such curve, though single readings can be large; an effect the other way counts as inactive or inconclusive; further: potency means the concentration at half of the fitted maximal effect; on the % scale 0 is the no-effect control and ±100 the full control effect; nearly all actives have a fitted effect of over 50% in size
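Enzyme and substrate buffer are dispensed first and compound is pin-transferred. ADP at 130 uM final then starts the reaction, which runs 45 min at room temperature. Detection reagent is added for 10 min before luminescence is imaged.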
CHX counter: counter-screen hit for Shiga toxin inhibitors, cycloheximide; cell reporter, cycloheximide protein synthesis inhibition counterscreen; 12% of 300,000 active; max response, %; in the data active means max response mostly above about 13%, no sharp cut-off; inactive means mostly below about 14%; further: read at 38.3 µM for the half of the compounds with a filed dose; 0% is about no effect
NS1 function inh: inhibitors of influenza NS1 protein function; Potency, µM (top dose mostly 46.1 µM), inactives show at the top dose activity, positive = more growth; 0.4% of 270,000 active; further: potency means the concentration at half of the fitted maximal effect; actives are rising curves; nearly all actives have a fitted effect of over 50% in size
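Growth recovery, yeast-based: influenza A NS1 expressed in S. cerevisiae causes slow growth, and suppressors are detected by OD600. The parent strain without NS1 is used as positive control.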
SARS PLP yeast: blocks SARS-CoV papain-like protease in a yeast assay; AID 485353; 0.19% of 330,000 active; S. cerevisiae expressing SARS-CoV PLpro, growth rescue; Potency, µM (top dose mostly 32.9 µM), for inactives: at the highest dose activity, positive = growth rescue, actives largely listed as activators; further: potency means the concentration at half of the fitted maximal effect; 0% is about no effect; nearly all actives have a fitted effect of over 55% in size
LmPK inh: blocks Leishmania mexicana pyruvate kinase activity; Q27686; purified LmPK, Kinase-Glo ATP luminescence, 1 h; Potency, µM (highest dose often 57.5 µM), without a hit: top-dose activity change, negative = inhibition, usual class: inhibitors; 0.37% of 290,000 active; active means well fitted curve in the direction sought with a large enough effect; inconclusive means small, poorly fitted or top-dose-only effect, or another doubt; inactive means no such curve, though single readings can be large; an effect the other way counts as inactive or inconclusive; further: potency means the concentration at half of the fitted maximal effect; on the % scale 0 is the no-effect control and ±100 the full control effect
Target sequence (Q27686 whole entry, looked up): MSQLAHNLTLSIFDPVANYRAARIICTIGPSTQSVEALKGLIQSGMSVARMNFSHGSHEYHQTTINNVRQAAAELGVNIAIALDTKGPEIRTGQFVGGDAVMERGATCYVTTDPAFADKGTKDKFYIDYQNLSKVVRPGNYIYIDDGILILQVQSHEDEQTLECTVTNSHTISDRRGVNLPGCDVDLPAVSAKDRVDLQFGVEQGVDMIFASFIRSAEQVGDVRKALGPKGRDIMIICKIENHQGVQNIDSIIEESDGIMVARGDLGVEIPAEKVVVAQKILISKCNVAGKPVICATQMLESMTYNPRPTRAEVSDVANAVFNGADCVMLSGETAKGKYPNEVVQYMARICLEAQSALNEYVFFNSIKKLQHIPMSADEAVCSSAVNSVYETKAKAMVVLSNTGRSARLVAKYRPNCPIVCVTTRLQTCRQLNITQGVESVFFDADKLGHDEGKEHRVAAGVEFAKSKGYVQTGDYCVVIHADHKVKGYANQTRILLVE
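ATP generated from ADP (0.1 mM) and PEP (0.5 mM) by 0.1 nM LmPK over 1 h at room temperature (pH 7.2 imidazole buffer) was detected by coupled luciferase luminescence. Values were normalized to uninhibited and no-enzyme wells.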
* marks the source's active call; other numbers are inactive results; ? = inconclusive; . = not tested or not shown. Many of the other results were omitted from the sample, so hits are more common in it than they were. Unless noted, the call rests on the fitted dose curve.

SMILES	Shiga toxin inh	TbPYK inhibitor	CHX counter	NS1 function inh	SARS PLP yeast	LmPK inh
Cc1ccccc1CSc1ccc(-c2ccc3c(c2)OCO3)nn1	82.2*	1.4%	49.1*	-2.5%	6.3%	-0.7%
CC(C)C[C@@H](COCc1cccc(C(F)(F)F)c1)N1CCN(C(=O)c2ccc(C(F)(F)F)cc2)CCC1=O	.	0.2%	.	.	.	.
COc1ccc(Cc2c(C3CCCCC3)nc3ccc(Cl)cn23)c(C)c1	.	0.9%	.	.	.	.
Cc1cc(C(=O)N/N=C/C(Cl)=C/c2ccccc2)c(C)o1	42.7*	-24.4%	26.9*	-3.6%	0.9%	-1.9%
CN(C)c1ccc(N2CN=C3SCC(=O)N3C2)cc1	97.9*	-18.9%	86.3*	3.7%	-10.8%	-12.2%
CCN(c1ccc(OC)cc1)S(=O)(=O)c1ccc2c(c1)NC(=O)CS2	27.2	0.0%	34.4*	10.1%	?	2.7%
Cc1cc(C(=O)CSc2cccc[n+]2[O-])c(C)n1-c1ccc(OC(F)F)cc1	58.7*	0.8%	54.4*	-155.6%	-2.9%	-2.6%
Cc1nc(-c2ccccc2)nc2sc(C(=O)c3ccc(F)cc3)c(N)c12	-9.6	-1.6%	2.1	2.1%	0.1%	0.9%
CCCSc1nnc(NC(=O)Cc2coc3cc(C)ccc23)s1	.	0.1%	.	.	.	.
O=C(N/N=C/c1ccc2c(c1)OCO2)c1cccs1	67.9*	-18.9%	55.7*	-24.4%	-25.8%	?
Cc1ccc(N2C(=O)C3ON(c4ccccc4)C(CC(C)C)C3C2=O)cc1 (configuration not stated)	20.9	-1.0%	9.3*	1.4%	-1.0%	2.6%
CC1CC(=O)c2cnc(Nc3ccccc3)nc2C1 (configuration not stated)	55.3	-3.3%	47.7*	-8.2%	7.9%	-12.0%
COCCNC(=O)C1(C)CCN(C(=O)c2cc(C)nn2C(C)(C)C)C1 (configuration not stated)	.	3.8%	.	.	.	.
CCOC(=O)c1c(C)oc2c1c(C(c1ccccc1)N1CCOCC1)c(O)c1ccccc12 (configuration not stated)	141.5*	1.9%	70.5*	1.8%	-20.2%	3.7%
Cc1cc2nn(-c3ccc(F)cc3)nc2cc1NC(=O)c1cc(Cl)ccc1Cl	.	-2.7%	.	.	.	.
C=CCn1c(SCC(=O)N(CCO)CCO)nc2sc3c(c2c1=O)CCC3	-15.6	3.2%	-1.4	14.4%	-1.7%	-2.4%
Cc1ccnc(Nc2nc(-c3ccc(O)cc3O)cs2)c1	22.2*	0.9%	24.8*	-29.6%	-14.4%	5.4%
CC(C)C1O[C@H](/C=C\c2ccccc2)OCC1(C)C (some centres not stated)	.	.	.	2.8%	.	.
c1ccc(CSc2ccc(-c3cccs3)nn2)nc1	50.9*	-6.1%	43.7*	.	2.4%	-1.1%
CCc1ccc(NC(=O)CCc2c(C)nn(-c3ccc(N4CCOCC4)nn3)c2C)cc1	45.0*	1.8%	42.1*	-10.2%	-16.6%	-0.1%
CCNC(=O)[C@H]1CCCN1C(=O)[C@H](CCCN=C(N)N)NC(=O)[C@H](CC(C)C)NC(=O)[C@H](CC(C)C)NC(=O)[C@@H](Cc1ccc(O)cc1)NC(=O)[C@H](CO)NC(=O)[C@@H](Cc1c[nH]c2ccccc12)NC(=O)[C@H](Cc1cnc[nH]1)NC(=O)[C@@H]1CCC(=O)N1	.	-5.9%	.	.	.	.
COc1cccc(CNC(=O)C2(C)CCCCN2C)c1 (configuration not stated)	.	5.9%	.	.	.	.
O=C(Nc1ccccc1)c1cc2ccc3ccccc3c2s1	92.3*	-1.4%	47.0*	-10.1%	-4.2%	-0.2%
CC(C)c1ccc(/C=C2\SC(=O)N(CC(=O)NCCCn3ccnc3)C2=O)cc1	69.4*	-2.8%	39.1*	5.1%	-4.2%	-0.9%
O=C(Nc1ccccc1Cl)c1cc2c(-c3ccccc3)nn(-c3ccccc3)c2s1	.	-2.6%	.	.	.	.
SMILES	Shiga toxin inh	TbPYK inhibitor	CHX counter	NS1 function inh	SARS PLP yeast	LmPK inh
Cc1cc(NC(=O)CCn2c(=O)c3cccn3c3cccnc32)ccc1Br	.	-4.9%	.	.	.	.
O=C(Cc1ccccc1)N/N=C/c1cc(Br)c(Br)o1	38.1*	-1.6%	42.9*	-0.8%	1.7%	5.1%
Cc1ccc2nc(-c3cccnc3)oc2c1	130.8*	-3.8%	47.5*	-8.6%	3.5%	?
CSc1ccc(CNCCCSc2ncccn2)cc1	11.0	2.0%	6.3	25.4%	5.0%	-1.2%
Cn1c(=O)c(-c2ccccc2N)nc2ccccc21	36.6*	1.1%	13.6	7.7%	-6.4%	0.3%
C=CCn1c(=O)c2ccccc2n2c(SCc3nc4ccccc4s3)nnc12	131.4*	-6.2%	44.8*	-8.9%	15.5%	-9.8%
CSCC[C@H](NC(=O)[C@H](CC(C)C)NC(=O)CNC(=O)[C@H](Cc1ccc(O)cc1)NC(=O)[C@H](Cc1ccccc1)NC(=O)[C@H](CCC(N)=O)NC(=O)[C@H](CCC(N)=O)NC(=O)[C@@H]1CCCN1C(=O)[C@H](CCCCN)NC(=O)[C@@H]1CCCN1C(=O)[C@@H](N)CCCN=C(N)N)C(N)=O	-5.6	.	-2.3	.	.	.
CN(C)c1ccc(/C=N/NC(=O)c2cc(-c3ccc4c(c3)OCO4)n[nH]2)cc1	59.8*	-7.7%	31.1*	-9.4%	0.6%	-0.7%
O=C(/C=C/c1c(F)cccc1Cl)N1CCOCC1	51.0*	4.3%	48.4*	6.0%	-3.0%	-14.2%
CC(=O)Nc1cccc(-c2ccnc3c2CC(C(=O)Nc2ccc(C(C)C)cc2)O3)c1 (configuration not stated)	.	-0.1%	.	.	.	.
CCOC(=O)Cn1c(=O)n(CC2CCCO2)c2nc(-c3ccc(C)cc3)nc(C(N)=O)c21 (configuration not stated)	.	10.4%	.	.	.	.
COc1ccc(O)c(C2=Nc3ccccc3N=C(c3ccco3)C2)c1	32.3	-0.9%	8.7*	-27.6%	-5.4%	1.1%
Cc1ccccc1-c1ccnc2c(-c3ccc(F)cc3)c(C)nn12	.	-14.8%	.	.	.	.
Cc1c(C(=O)O)cccc1-c1ccc(/C=N/Nc2ccc(Br)cc2)o1	139.6*	-13.1%	106.1*	0.7%	-86.8%	7.7%
O=c1cc(CN2CCc3ccccc32)nc2sccn12	-5.5	-6.1%	0.4	14.2%	-1.1%	3.4%
O=C(/C=C/c1ccccc1)NC(=S)Nc1ncccn1	51.3*	1.3%	25.0*	-3.4%	-1.5%	-2.0%
COc1ccccc1C(=O)NC(=O)COC(=O)CCOc1cc(C)ccc1C	-11.1	-7.4%	-0.9	-17.2%	-0.9%	8.2%
CCN(CC)c1ccc(NC(=O)c2c(OC)cccc2OC)c(C)c1	-17.4	-0.7%	8.9	-1.8%	.	4.5%
Cc1[nH]n(-c2ccccc2)c(=O)c1C=NCc1ccco1	97.8*	.	41.2*	-3.8%	-0.2%	-2.7%
NS(=O)(=O)c1nc(S(=O)(=O)O)c2[nH]cnc2n1	.	.	.	-0.7%	.	.
O=C(N/N=C/c1ccccn1)c1ccc(Cl)cc1	101.9*	3.0%	45.7*	-52.5%	20.2%	-1.7%
COc1ccc(NC(=O)CCCC(=O)c2ccccc2)cc1OC	-2.1	10.0%	13.6	-1.6%	-0.4%	-8.3%
S=C(NCCc1ccc(Cl)cc1)NC1CCCC1	70.8*	-2.7%	44.4*	-36.8%	-3.7%	3.2%
Cc1ccc(C)c(OCCn2c(CCNC(=O)C3CCCCC3)nc3ccccc32)c1	11.1	.	0.9	.	.	.
O=C(N/N=C/c1cccc2nccnc12)c1ccccc1O	37.0*	-1.3%	19.3*	-9.9%	-1.7%	-3.0%
CCN(CC)c1ccc(/C=N/NC(=O)c2ccc3c(c2)OCCO3)cc1	114.9*	9.3%	58.4*	-46.8%	-6.1%	-4.3%
CCOC(=O)c1nn(-c2ccc(Cl)cc2C)ccc1=O	-8.6	-0.8%	-2.8	-6.5%	5.1%	-4.8%
